Data as given in paper PMC4336329 (PLoS ONE, 2015).
Among all 310,000 compounds or so, about 14,000 (4.5%) showed an effect of 50% or more. The effect is printed as a negative number. The full list was thinned out, with strong results kept by preference.

molecular target: human ether-à-go-go-related gene (hERG) potassium channel (human, UniProt Q12809); test: primary screen, population patch clamp on CHO cells stably expressing hERG; higher = less effect of the substance
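Further: peak tail current of the secondary pulse compared with the same well before compound.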

human ether-à-go-go-related gene (hERG) potassium channel, sequence (Q12809 whole entry, looked up): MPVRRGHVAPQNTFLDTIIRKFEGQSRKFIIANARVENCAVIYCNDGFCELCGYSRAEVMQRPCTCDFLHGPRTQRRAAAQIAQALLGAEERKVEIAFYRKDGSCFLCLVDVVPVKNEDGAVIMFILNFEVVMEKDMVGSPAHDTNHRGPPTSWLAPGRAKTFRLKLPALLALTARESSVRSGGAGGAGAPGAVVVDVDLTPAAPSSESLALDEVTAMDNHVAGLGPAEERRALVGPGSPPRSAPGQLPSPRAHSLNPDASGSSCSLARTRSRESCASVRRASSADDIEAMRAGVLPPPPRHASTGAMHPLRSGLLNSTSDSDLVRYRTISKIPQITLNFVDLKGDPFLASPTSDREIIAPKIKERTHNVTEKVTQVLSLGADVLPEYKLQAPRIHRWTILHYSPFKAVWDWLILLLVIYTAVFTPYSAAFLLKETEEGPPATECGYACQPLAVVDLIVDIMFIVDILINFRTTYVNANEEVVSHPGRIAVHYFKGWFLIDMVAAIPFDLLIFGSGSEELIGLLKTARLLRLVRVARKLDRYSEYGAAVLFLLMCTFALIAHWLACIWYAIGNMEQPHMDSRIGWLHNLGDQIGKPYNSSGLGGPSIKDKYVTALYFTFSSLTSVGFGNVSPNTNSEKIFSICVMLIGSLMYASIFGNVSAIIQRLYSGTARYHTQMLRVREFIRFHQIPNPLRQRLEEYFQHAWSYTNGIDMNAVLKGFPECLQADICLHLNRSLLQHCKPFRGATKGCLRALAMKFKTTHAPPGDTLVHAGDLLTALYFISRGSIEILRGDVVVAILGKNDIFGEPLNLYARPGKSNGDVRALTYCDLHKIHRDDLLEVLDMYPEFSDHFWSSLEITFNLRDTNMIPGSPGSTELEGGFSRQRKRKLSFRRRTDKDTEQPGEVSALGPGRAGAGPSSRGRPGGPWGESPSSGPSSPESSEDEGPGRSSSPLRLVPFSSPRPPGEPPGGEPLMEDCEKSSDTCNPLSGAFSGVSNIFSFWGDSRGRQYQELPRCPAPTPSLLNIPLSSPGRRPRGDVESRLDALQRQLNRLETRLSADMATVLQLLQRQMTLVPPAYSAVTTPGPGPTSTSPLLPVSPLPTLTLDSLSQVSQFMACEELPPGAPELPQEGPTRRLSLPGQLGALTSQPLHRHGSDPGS

Compound | hERG current change (%, negative = inhibition) at 10uM [%]
Cc1cc(S(=O)(=O)n2cnc3cc([N+](=O)[O-])ccc32)ccc1Cl | -2.69
COc1ccc(CCC(=O)N2CCN(S(=O)(=O)c3cccc(Cl)c3)CC2)cc1 | -34.8
O=C1NC(c2ccccc2)CCC1(Cl)Cl (centres unmarked) | 6.57
COc1ccc(CNCC(O)(c2ccccc2)c2ccc(Cl)cc2)cc1 (centres unmarked) | -68.8
Oc1ccccc1-c1nc(NC2CCCC2)c2ccccc2n1 | 17.8
CCOc1ccc(C(=O)Nc2cccc(C)n2)cc1 | 0.201
Cc1ccc(NC2=NC(c3ccc(F)cc3)n3c(nc(C)cc3=O)N2)c(C)c1 (centres unmarked) | 21.8
Cc1ccc(S(=O)(=O)c2nc(S(C)(=O)=O)sc2N2CCC3(CC2)OCCO3)cc1 | -34.3
CC1CC(C)(C)NC(=S)N1CCC(=O)Nc1ccc2c(c1)OCCO2 (centres unmarked) | 18.3
COC(=O)c1ccc(C(=O)N2CCCC(N3CCN(c4ccccc4)CC3)C2)nc1 (centres unmarked) | -22.4
C[C@H]1CN=C(Nc2ccccc2)N1CCC1CCCC1 | -10.6
CCn1cc(C(=O)NCCCOC)c(=O)c2cc(S(=O)(=O)N3CCCC3)ccc21 | -4.05
CC(C)Oc1ccc(C(=O)Nc2c3c(nn2-c2ccccc2)CS(=O)(=O)C3)cc1 | -65.9
O=C(O)c1ccccc1S(=O)(=O)NCC(O)COC1CCCCC1 (centres unmarked) | -2.65
CC(NC(=O)CSc1nc2ccc(N)cc2s1)c1ccccc1 (centres unmarked) | 32
Clc1ccc(CSc2nnc(-c3ccncc3)o2)cc1 | -11.5
Fc1ccc(CSc2nnc(-c3cnccn3)n2Cc2ccco2)cc1 | -52.2
CCOc1ccc2nc(SCC(=O)NCc3ccccc3)[nH]c2c1 | 2.63
O=C(Nc1ccccc1Cl)c1cc[n+]([O-])cc1 | 27.8
CC(C)n1c(SCC(=O)N2CCN(C(=O)c3ccco3)CC2)nc2c1c(=O)n(C)c(=O)n2C | -50.9
CC(C)C(NS(=O)(=O)/C=C/c1ccccc1)C(=O)NCc1ccc(F)cc1 (centres unmarked) | 25.3
O=c1[nH]c(O)c(N=Nc2ccc3c(c2)OCCO3)c(=O)[nH]1 | 14.2
Nc1ncc(Br)cc1S(=O)(=O)NCCC(=O)N1CCN(c2ccccn2)CC1 | -55.4

Compound | hERG current change (%, negative = inhibition) at 10uM [%]
O=C(CCl)N1CCN2C(=O)c3ccccc3C12c1ccc(Cl)cc1 (centres unmarked) | -1.56
Cc1sc2ncnc(NCCN3CCOCC3)c2c1C.O=C(O)C(=O)O | -22.4
CC(=NCc1cccnc1)c1c(O)n(-c2ccc(C)cc2)c(=O)[nH]c1=O | -8.92
O=C(CNC(=O)c1ccco1)OCc1ccc(Br)cc1 | 2.8
COc1cc(C2NC(=O)CCC2[N+](=O)[O-])cc(OC)c1OC (centres unmarked) | 29.6
CCN(CC)c1ccc(/C=C2\SC(N)=NC2=O)cc1 | 7.42
CC1(C)C[C@@H]2C[C@@](C)(CN2C(=O)c2ccccc2)C1 | 11.3
CC(=O)c1ccc(OCC(O)CNCc2ccc3c(c2)OCO3)cc1 (centres unmarked) | -26.1
COCC1CCN(C(=O)c2cc(COc3ccc4c(c3)CCCC4)on2)C1 (centres unmarked) | -24.9
O=C(NC1CCCCC1)C(c1ccncc1)N(Cc1ccccc1)C(=O)c1ccc(-c2ccccc2)[nH]1 (centres unmarked) | 4.6
O=C(c1cccc([N+](=O)[O-])c1)N1CCN(C/C=C/c2ccccc2)CC1 | -65.9
Cc1c(C(=O)NC2CCCCC2)sc2ncnc(N3CCN(c4ccccc4)CC3)c12 | 13.7
COc1ccc2c(c1)c(CC(=O)O)c(C)n2C(=O)c1ccc(Cl)cc1 | 6.45
COC(=O)c1ccccc1NC(=O)CN1CCC(n2nnc3cc(C(F)(F)F)ccc32)CC1 | -6.14
COc1cc(C(=O)NCCOc2cc(C)cc(C)c2)c(Br)c(OC)c1OC | -18.4
CC12CCC(C(=O)Nc3ccccc3)(C/C1=N\O)C2(C)C (centres unmarked) | 10.9
Cc1nnc(NC(=O)c2cccc(F)c2)s1 | 4.08
COc1cc(C(=O)NC2CCN(Cc3nnnn3Cc3cccs3)CC2)cc(OC)c1OC | -5.59
COc1cc(OC)cc(C(=O)OCC(=O)c2cc(C)n(CC3CCCO3)c2C)c1 (centres unmarked) | -39
Cc1ccc(S(=O)(=O)c2nc(-c3cccs3)oc2NCc2cccnc2)cc1 | -18.3
O=C1C=C(c2ccc3ncccc3c2)C[C@@H](c2ccc(F)cc2)C1 | -62.5
COc1ccc(OC)c(-c2nc(CN3CCN(C(=O)c4ccco4)CC3)c(C)o2)c1 | -21.9
CC12CCC(=O)N1C(C(=O)Nc1cccc(S(=O)(=O)N3CCCCCC3)c1)CS2 (centres unmarked) | -69.8

Compound | hERG current change (%, negative = inhibition) at 10uM [%]
Cl.O=C(CCCN1CCOC(c2ccccc2)C1)c1ccc(F)cc1 (centres unmarked) | -60.7
COCc1c(C(=O)Nc2ccc3nc(N4CCOCC4)sc3c2)oc2ccccc12 | -31.2
O=C(Nc1ccccc1C(=O)Nc1ccncc1)c1ccc([N+](=O)[O-])cc1 | -4.77
CCc1noc(C)c1C(=O)N1CCCC(N2CCN(c3ccc(F)cc3)CC2)C1 (centres unmarked) | -27.2
CCc1ccc(OCC(=O)N2CCN(Cc3ccc4c(c3)OCO4)CC2)cc1 | -15.9
Cc1cccn2c(=O)c(C=NCc3ccccc3)c(NCCO)nc12 | 0.417
O=C(Nc1ccnn1C1CCN(Cc2ccccc2)CC1)C1CCOC1 (centres unmarked) | 18.8
Cc1c(C(=O)Nc2cccc(S(=O)(=O)N3CCCC3)c2)oc2ccccc12 | 5.98
Cl.OC(COc1ccc(Br)cc1)CN1CCC(Cc2ccccc2)CC1 (centres unmarked) | -85.9
C/C=C(\C)C(=O)NCCN1C2=NC[C@H](Cc3ccccc3)N2C[C@@H]1Cc1ccc(OC)cc1 | -73.3
COc1ccccc1N1CCN(Cc2nc(N)nc(Nc3ccc(C)cc3)n2)CC1 | -50.3
CCCc1sc(N/N=C/c2ccccn2)nc1-c1ccc(Br)cc1 | 5.39
Cc1ccc(N2CCN(CC(O)COc3cccc(C)c3)CC2)cc1 (centres unmarked) | -55.1
O=C(/C=C/c1cccs1)N1CCN(c2ccccc2)CC1 | 1.88
COC(=O)C1=C(C(=O)OC)[C@@H]2N(C)c3ccccc3[C@@]23C[C@@H](C(=O)OC)N(C(=O)COCc2ccccc2)C3=N1 | -9.16
COc1ccc(CCn2nnnc2C(c2ccccc2)N2CCN(C)CC2)cc1OC.Cl (centres unmarked) | 7.37
COc1ccc(CNC(=O)C[C@H]2C(=O)N(CCc3ccccc3)C[C@@H]2Cc2ccccc2)cc1 | -53
Cc1ccccc1/C=C\c1nc2ccccc2c(=O)[nH]1 | 10.5
COc1cc2c(cc1OC)C(c1cccs1)N(C(=O)c1ccncc1)CC2 (centres unmarked) | -66.8
CCN1C(=O)/C(=C/c2cnn(CC)c2C)SC1=S | 5.73
CCN(CC)S(=O)(=O)c1cccc(NC(=O)c2cccc(S(=O)(=O)N3CCCC3)c2)c1 | -80.8
COC(=O)N/N=C/c1ccccc1Cl | 19.4
COCCNC(=S)N/N=C(\C)c1cccc([N+](=O)[O-])c1 | -70.4

Compound | hERG current change (%, negative = inhibition) at 10uM [%]
O=C(NCCCN1CCN(Cc2ccccc2)CC1)c1nnc(Cc2c(F)cccc2Cl)o1 | -63.1
Nc1ncc([N+](=O)[O-])s1 | 19.6
COc1cc(/C=N/Nc2ncc(C(F)(F)F)cc2Cl)cc(OC)c1O | -64.8
COc1ccc(C2CC(=O)N(CCC[NH+](C)CCc3ccc(OC)c(OC)c3)C2)cc1.O=C([O-])C(=O)[O-] (centres unmarked) | -74.7
CNC(=O)c1cc(S(=O)(=O)Nc2ccc3c(c2)OCO3)ccc1C | 4.42
O=C(c1cc(O)c(O)c([N+](=O)[O-])c1)c1ccccc1F | 2.56
Cc1nc(N)nc(SCc2ccc([N+](=O)[O-])cc2)c1N | -74.6
N=c1c2c(-c3ccccc3)c(-c3ccccc3)oc2ncn1CCCN1CCOCC1 | -79.2
COc1ccc(NC(=O)NCc2ccc3c(c2)OCO3)c(OC)c1 | 11.5
CCN(CC)CCCn1c2c(c(SCC(=O)Nc3nc(C)cs3)nc1=O)CCC2 | -42.6
COc1ccc(C(=O)c2c3ccccc3[n+]([O-])n2CCC(N)=O)cc1 | 13.1
O=C(NCCC1=CCCCC1)Nc1ccc2nsnc2c1 | 8.84
C=CCc1ccc(OCC(O)CO)c(OC)c1 (centres unmarked) | 11.6
O=C(NC1CCCC1)c1cccc(Cl)c1 | 29.8
Cc1nc2c(sc3nc4c(cc32)COC(C)(C)C4)c(=O)n1Cc1ccccc1 | -10.6
CCOc1ccc(C(=O)C2CCN(C(=O)c3ccccc3C(=O)O)CC2)cc1 | -5.42
CC(C)n1cc(CN2CCC(n3nccc3NC(=O)C3CCCC3)CC2)cn1 | -1.92
CCOc1ccc(S(=O)(=O)N2CCOCC2)cc1NC(=O)CSCC(=O)Nc1cccc(C)c1 | -11.4
CCn1nc([N+](=O)[O-])c2c(-c3nc4ccccc4o3)c(N)n(CCCOC)c2c1=O | 14.5
CCN(Cc1ccncc1)C(=O)c1cc(COc2ccc(F)cc2Cl)on1 | -44
CC1CCC(C(C)C)C(OC(=O)C[n+]2cccc(C(N)=O)c2)C1.[Cl-] (centres unmarked) | 7.66
COc1ccccc1S(=O)(=O)Cc1ccc(C(=O)NCCN2CCCC2)o1 | -8.12
COc1ccc(OC)c(NC(=O)Nc2cc(C(=O)O)ccc2C)c1 | 13.1
